About 50,000 (12%) of roughly 420,000 compounds were called active. Entries that show only a call come without a potency. About 26% were inconclusive and are not listed. This excerpt belongs to a sample that is enriched for actives. Unmarked numbers belong to inactive results. Calls come from the whole dose curve; as a rule, active = well fitted inhibition curve with a large enough effect; inconclusive = small, poorly fitted or top-dose-only effect; inactive = flat fitted curve, though single readings scatter.
Potency is the fitted concentration of half-maximal effect.

The assay is described as follows: qHTS for Inhibitors of human tyrosyl-DNA phosphodiesterase 1 (TDP1): qHTS in cells in presence of CPT. Note: nearly all actives have a fitted effect of over 55% in size. Conditions: chicken DT40 Tdp1-/-;hTDP1 cells + 20 nM CPT, ATP luminescence, 48 h; series mostly up to 46.2 µM. The method, boiled down: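 Cell growth measured by CellTiter-Glo luminescence after a minimum 48 h, 37 C compound exposure with 20 nM CPT in Tdp1-knockout DT40 cells stably expressing hTDP1, seeded 400/well; qHTS titration format.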
With `c1ccc2cc3[nH]c(CN4CCCCC4)nc3cc2c1`, the Potency result is “inactive”.

Take `Cc1cccc(C(=O)NCC(=O)OCC(=O)N(C)CC(=O)Nc2ccccc2Cl)c1`: the Potency entry was “inactive”.

With `CN(Cc1ccccc1)C(=O)COC(=O)/C=C/c1ccc2c(c1)OCO2`, the Potency result was “inactive”.

In the case of `CC(=O)c1ccc(NC(=O)COc2ccccc2-c2nc(-c3ccccc3)no2)cc1`, the Potency result is “inactive”.

For `Cc1nc(C(F)(F)F)ccc1C(=O)N1CCC1(C)C(=O)NS(=O)(=O)c1ccccc1` (stereo not given), the Potency entry was “inactive”.

In the case of `COc1ccccc1/C=C1\SC(=O)N(CCC(=O)N(C)C2CCS(=O)(=O)C2)C1=O` (stereo not given), the Potency result is “inactive”.

With `COc1ccc(/C=C2/C(=O)N(c3ccccc3)N=C2C)c(OC)c1`, the Potency result is “inactive”.

On to `Cc1ccc2oc(C(=O)Nc3ccc(S(=O)(=O)N4CCCCCC4)cc3)cc(=O)c2c1`, for which the Potency entry was “inactive”.

Take `c1ccc2c(CCN3CCNC[C@H]3Cc3cccc4ccccc34)cccc2c1`: the Potency was 20.6 µM (active).

On to `COc1ccc(C(=O)Nc2cccc(/C=C(/CCC(=O)O)c3nc4ccccc4s3)c2)cc1`, for which the Potency entry is “inactive”.

`O=C(NNC1=NCCC1)c1cccc(S(=O)(=O)N2CCCCC2)c1`: the Potency entry was “inactive”.

Consider `Cc1ccc(C2(C)NC(=O)N(CC(=O)Nc3ccccc3C(=O)N3CCCCC3)C2=O)cc1` (stereo not given), for which the Potency result was “inactive”.

With `C[C@H](NS(=O)(=O)c1ccc(Cl)cc1)C(=O)OCC(=O)N1CCOCC1`, the Potency entry is “inactive”.

On to `CN(CC(=O)NNC(=O)CNC(=O)c1ccccc1Cl)S(=O)(=O)c1ccc(Cl)cc1`, for which the Potency entry is “inactive”.

With `CC(C)CC1C(=O)N(Cc2cn(Cc3ccco3)nn2)CCS(=O)(=O)N1Cc1ccc(-c2ccc(Cl)c(Cl)c2)cc1` (stereo not given), the Potency is 18.4 µM (active).

`N#CC1(Nc2ccc3c4c(cccc24)CC3)CCCCC1`: the Potency result was “inactive”.

For the molecule `CCCS(=O)(=O)NC(=O)C1(C)CCCN(C(=O)c2ccnc(Cl)c2)C1` (stereo not given), the Potency entry is “inactive”.

For the molecule `Cc1ccc(OCCn2c(CNc3ccccc3C)nc3ccccc32)cc1`, the Potency was 23.1 µM (active).

For the molecule `COc1ccc(Nc2oc(-c3ccccc3Cl)nc2C#N)cc1`, the Potency is 2.91 µM (active).

`CN(C)C(=O)Cn1c(=O)n(S(=O)(=O)c2ccccc2)c2ccccc21`: the Potency result is “inactive”.

As for `CCOc1ccc(-n2nc3ccc(NC(=O)c4ccc(OC)c(Cl)c4)cc3n2)cc1`, the Potency entry is “inactive”.

As to `COCC1CCN(C(=O)C2CCC(=O)N(CC3CCCCC3)C2)CC1` (stereo not given), the Potency result is “inactive”.

Consider `Cc1c(NC(=O)CCCOc2ccccc2)cccc1[N+](=O)[O-]`, for which the Potency result was “inactive”.

On to `C=CCn1c(SCC(=O)Nc2ccc(NC(C)=O)cc2)nc2sc(C)c(C)c2c1=O`, for which the Potency entry was “inactive”.

`COc1ccc(NC(=O)c2cccc3c2C(=O)N(CC2CCCO2)C3)cc1OC` (stereo not given): the Potency is 23.1 µM (active).

Take `Cc1ccc(O)c(NC(=O)c2cc(-c3ccc(F)cc3)no2)c1`: the Potency entry is “inactive”.

In the case of `CCn1nc(C(=O)NNC(=O)C2CSC3(C)CCC(=O)N23)c2ccccc2c1=O` (stereo not given), the Potency entry was “inactive”.

Take `Cc1c(NS(=O)(=O)c2cc(C(=O)NCCc3ccc(F)cc3)cc(Cl)c2Cl)c(=O)n(-c2ccccc2)n1C`: the Potency result is “inactive”.

As to `CC(=O)Nc1ccc(C(=O)Nc2cc(S(=O)(=O)N3CCOCC3)ccc2N2CCOCC2)cc1`, the Potency entry is “inactive”.

Regarding `Cc1ccc(S(=O)(=O)N2CCN(Cc3cccc(C)c3O)CC2)cc1`, the Potency result was “inactive”.

Turning to `CCOc1ccc(-n2c(O)c(/C=N/Nc3nc(C)cc(C)n3)c3ccccc3c2=O)cc1`, the Potency is 2.59 µM (active).

As for `CC(C)(C)c1cc(=O)n2c(nc3ccccc32)[nH]1`, the Potency result was “inactive”.

`O=C(CC1SC(=Nc2ccccc2F)N(CCN2CCOCC2)C1=O)Nc1ccc(F)cc1F` (stereo not given): the Potency entry was “inactive”.

In the case of `CCCn1c(=N)n(CC(=O)c2ccc(Cl)c(Cl)c2)c2ccccc21`, the Potency is 10.3 µM (active).

Consider `CCOC(=O)COc1ccc(Cl)cc1C1NC(=O)NC(C)=C1C(C)=O` (stereo not given), for which the Potency result was “inactive”.

For `O=C(C(=O)N1CCOc2ccc(CN3CCN(Cc4ccccn4)CC3)cc2C1)c1ccccc1`, the activity change, negative = growth inhibition was 6.37% [at 9.04 µM].

Regarding `C=CCn1nc(-c2ccccc2)c2c(C)onc2c1=O`, the Potency result was “inactive”.

Take `COCCN(C(=O)C(C)C)c1nnc(-c2ccc(C(C)(C)C)cc2)s1`: the Potency was 20.6 µM (active).

For `CCn1c(SCC(=O)NC2CC2)nnc1-c1ccccn1`, the Potency entry was “inactive”.

Regarding `CC1=C(C(=O)N2CCOCC2)CC(CC(=O)NCc2cccs2)C(=O)N1CCCN1CCCC1=O` (stereo not given), the Potency result was “inactive”.

`CSCCC(NC(=O)COc1ccccc1)C(=O)OCCOc1ccc(F)cc1` (stereo not given): the Potency entry was “inactive”.

`Cc1cnc(CN(C)C(=O)CC2C(=O)NCCN2Cc2cccc(F)c2F)[nH]1` (stereo not given): the Potency entry is “inactive”.

As to `O=C(NCc1ccccc1)C1CCCN(c2nc3ccsc3c(=O)s2)C1` (stereo not given), the Potency entry was “inactive”.

Turning to `COc1cc(C(=O)N(Cc2ccc(C(C)C)cc2)C2CCS(=O)(=O)C2)cc(OC)c1OC` (stereo not given), the Potency result was “inactive”.

As for `CCc1ccc(C2CC(=O)c3c([nH]c(C(=O)OCc4ccc(C)cc4)c3C)C2)cc1` (stereo not given), the Potency was 6.51 µM (active).

For the molecule `COc1ccc(N(C)C(=O)C2CCN(S(=O)(=O)c3cc(Br)cc4c3N(C(C)=O)CC4)CC2)cc1`, the Potency entry is “inactive”.

Take `CC1CCCCN1C(=S)NCc1ccccc1` (stereo not given): the Potency result was “inactive”.

In the case of `CC(=O)Nc1ccc(S(=O)(=O)NCC2CCC(C(=O)NCCc3ccccc3)CC2)cc1` (stereo not given), the Potency result was “inactive”.

Turning to `O=C(Nc1ccc(Cl)cc1)Nc1ccc(Oc2cccnc2)nc1`, the Potency is 18.4 µM (active).

In the case of `O=c1c(-c2ccc(Cl)cc2)[n+]([O-])c2ccccc2n1OCc1nc2ccccc2[nH]1`, the Potency result is “inactive”.

`CC(=O)c1cccc(Nc2ccc3cc(S(=O)(=O)N4CCC(C)CC4)ccc3n2)c1`: the Potency is 18.4 µM (active).

Consider `Cc1oc2ncn(CC(C)C)c(=O)c2c1C(=O)N1CCN(c2ccccc2F)CC1`, for which the Potency result was “inactive”.

For `CC(C)c1ccc(OCC(O)CN2CCN(c3ccccn3)CC2)cc1` (stereo not given), the Potency is 25.9 µM (active).

Turning to `Cc1cccc(-c2nc3ccccc3c(=O)n2NC(=O)Cc2ccc(Cl)cc2)c1`, the Potency result was “inactive”.

For `c1csc(-c2nnc(COc3ccc4c(c3)OCO4)o2)c1`, the Potency result was “inactive”.

Values taken from PubChem BioAssay AID686979 (National Center for Advancing Translational Sciences (NCATS), 2013).
